Test results as given in PubChem BioAssay (Tox21).
Values joined by “and” are separate entries in the source; they are usually repeats but may differ in a detail not shown here. Equal entries are not always repeated. Inconclusive results are not listed. Active and inactive are the calls of the source. Unless noted, calls come from the whole dose curve; as a rule, active = well fitted curve in the direction sought with a large enough effect in the repeat runs; inconclusive = weak or mixed curves; inactive = no such curve, though single readings can be large; an effect the other way counts as inactive or inconclusive.

Columns and labels:
[1] = qHTS assay to identify small molecule antagonists of the androgen receptor (AR) signaling pathway using the MDA cell line in the presence of 0.5 nM R1881 - cell viability counter screen (AID 1259242); note: nearly all actives have a fitted effect of over 45% in size; note: potency is the fitted concentration of half-maximal effect
Procedure, shortened: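 Live-cell protease activity was measured by CellTiter-Fluor fluorescence after 30 min. Before that, MDA-kb2 MMTV-luciferase cells had 16 hr at 37C without CO2, exposed to test compounds and 0.5 nM R1881 final.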

[2] = target: Androgen receptor (Homo sapiens) (UniProt P10275); assay: qHTS assay to identify small molecule antagonists of the androgen receptor (AR) signaling pathway using the MDA cell line in the presence of 0.5 nM R1881 (AID 1259243); note: nearly all actives have a fitted effect of over 50% in size; note: potency is the fitted concentration of half-maximal effect
Procedure, shortened: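 Luminescent reporter readout (ONE-Glo, 30 min, room temperature) after 16 hr co-treatment of MDA-kb2 cells with test compounds and 0.5 nM R1881 final, at 37C without CO2. The MMTV-driven luciferase responds to both AR and GR.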

[3] = qHTS assay to identify small molecule HDAC inhibitors (AID 1259364); note: top concentration of the series differs between compounds; nearly all actives have a fitted effect of over 45% in size
Procedure, shortened: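 Luminescence read after 30 min room-temperature HDAC-Glo incubation measures cellular class I/II HDAC activity. Compounds were applied for 2 hr at 37 C to HCT-116 wild-type cells seeded the day before.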

[4] = qHTS assay to identify small molecule HDAC inhibitors - cell viability counter screen (AID 1259365); note: nearly all actives have a fitted effect of over 50% in size; note: potency is the fitted concentration of half-maximal effect; for activity change, negative = cytotoxicity: series mostly up to about 92 µM
Procedure, shortened: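 Following a 2hr exposure of overnight-plated wild-type HCT-116 cells to DMSO-delivered compounds, CellTiter-Glo was added and luminescence recorded after 30min at room temperature.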

[5] = qHTS assay to identify small molecule antagonists of the sonic hedgehog signaling (Shh) pathway - cell viability counter screen (AID 1259367); note: nearly all actives have a fitted effect of over 55% in size
Procedure, shortened: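 Tox21 library chemicals were tested on a Gli1-Luc NIH/3T3 clone (2,000 cells/well) stimulated by conditioned medium; viability was quantified as fluorescence from CellTiter-Fluor reagent added at 23 hr.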

[6] = qHTS assay to identify small molecule agonists of the sonic hedgehog signaling (Shh) pathway (AID 1259368; calls by dose curve;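 note: NIH/3T3-derived 3T3Gli1-Luc cells carrying a stable Gli1-driven firefly luciferase reporter; series mostly up to about 92 µM; nearly all actives have a fitted effect of over 15% in size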)
Procedure, shortened: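 Luminescence was read after 30 min at room temperature with luciferase reagent. Before that, 3T3Gli1-Luc cells (NIH/3T3 clone, stable Gli1-Luc reporter; 2,000/well) were exposed to compounds for 24 hr at 37C, 5% CO2, compounds being added 4 hr post-plating.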

[7] = qHTS assay to identify small molecule agonists of the sonic hedgehog signaling (Shh) pathway - cell viability counter screen (AID 1259366); note: nearly all actives have a fitted effect of over 50% in size; note: potency is the fitted concentration of half-maximal effect
Procedure, shortened: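 After a 4hr attachment at 37C, NIH/3T3 cells bearing an integrated Gli1-driven luciferase reporter were dosed with compounds. Treatment lasted 24hr, with the final hour including CellTiter-Fluor for a fluorescence viability measurement.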

[8] = qHTS assay to identify small molecule antagonists of the sonic hedgehog signaling (Shh) pathway (AID 1259369; calls by dose curve; note: nearly all actives have a fitted effect of over 45% in size; note: potency is the fitted concentration of half-maximal effect)
Procedure, shortened: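 Antagonist mode: compound added to 3T3 Gli1-Luc cells followed by conditioned-medium stimulation, 24 h at 37 C, 5% CO2. Inhibition taken as loss of Gli1-driven luciferase luminescence.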

[9] = target: Estrogen receptor (Homo sapiens) (UniProt P03372); assay: qHTS assay to identify small molecule antagonists of the estrogen receptor alpha (ER-alpha) signaling pathway using the BG1 cell line in the presence of 0.1 nM 17-beta-estradiol (AID 1259244); note: nearly all actives have a fitted effect of over 50% in size
Procedure, shortened: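 Luciferase luminescence (ONE-Glo, 30 min at room temperature) was read after 22 hr at 37C exposure to compounds plus 17beta-estradiol at 0.1 nM final. Cells were VM7Luc4E2 with endogenous ER-alpha and an ERE-driven luciferase, pre-cultured 5 days in hormone-depleted medium.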

[10] = qHTS assay to identify small molecule phospholipidosis (PLD) inducers (AID 1259344; active = well fitted curve in the direction sought with a large enough effect; an effect the other way counts as inactive or inconclusive)
Procedure, shortened: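 Image-based: LipidTOX Red pit count/intensity per well and per cell; HepG2, 24 h compound at 37 C, PFA fixation, Hoechst counterstain.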
% is set by controls: 0 for no effect and ±100 for the full control effect.

Chain of Androgen receptor (Homo sapiens) (P10275 whole entry, looked up): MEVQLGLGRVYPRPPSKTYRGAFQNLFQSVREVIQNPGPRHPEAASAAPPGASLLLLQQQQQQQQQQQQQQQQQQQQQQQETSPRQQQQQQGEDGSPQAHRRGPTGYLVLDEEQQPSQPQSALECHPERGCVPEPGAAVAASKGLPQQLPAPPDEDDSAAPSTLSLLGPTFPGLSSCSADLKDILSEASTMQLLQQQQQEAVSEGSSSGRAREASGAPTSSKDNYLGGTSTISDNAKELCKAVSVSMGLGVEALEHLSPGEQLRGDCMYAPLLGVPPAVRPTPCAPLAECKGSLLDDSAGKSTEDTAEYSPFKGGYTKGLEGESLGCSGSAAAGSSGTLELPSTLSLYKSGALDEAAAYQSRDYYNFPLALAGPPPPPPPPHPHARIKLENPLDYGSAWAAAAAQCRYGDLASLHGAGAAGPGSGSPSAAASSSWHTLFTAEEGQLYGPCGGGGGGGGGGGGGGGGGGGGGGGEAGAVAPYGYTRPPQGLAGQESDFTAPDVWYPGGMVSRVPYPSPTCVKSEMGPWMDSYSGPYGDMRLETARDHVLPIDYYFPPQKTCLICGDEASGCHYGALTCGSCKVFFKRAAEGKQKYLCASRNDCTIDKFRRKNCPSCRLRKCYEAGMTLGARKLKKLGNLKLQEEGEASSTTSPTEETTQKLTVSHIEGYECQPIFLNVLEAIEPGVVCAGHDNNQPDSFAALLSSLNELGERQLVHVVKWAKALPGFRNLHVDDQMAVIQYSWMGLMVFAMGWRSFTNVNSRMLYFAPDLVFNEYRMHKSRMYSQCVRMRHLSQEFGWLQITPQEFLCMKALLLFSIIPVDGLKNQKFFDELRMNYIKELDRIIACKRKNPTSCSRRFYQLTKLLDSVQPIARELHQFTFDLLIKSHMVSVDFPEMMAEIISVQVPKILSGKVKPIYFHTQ
Chain of Estrogen receptor (Homo sapiens) (P03372 whole entry, looked up): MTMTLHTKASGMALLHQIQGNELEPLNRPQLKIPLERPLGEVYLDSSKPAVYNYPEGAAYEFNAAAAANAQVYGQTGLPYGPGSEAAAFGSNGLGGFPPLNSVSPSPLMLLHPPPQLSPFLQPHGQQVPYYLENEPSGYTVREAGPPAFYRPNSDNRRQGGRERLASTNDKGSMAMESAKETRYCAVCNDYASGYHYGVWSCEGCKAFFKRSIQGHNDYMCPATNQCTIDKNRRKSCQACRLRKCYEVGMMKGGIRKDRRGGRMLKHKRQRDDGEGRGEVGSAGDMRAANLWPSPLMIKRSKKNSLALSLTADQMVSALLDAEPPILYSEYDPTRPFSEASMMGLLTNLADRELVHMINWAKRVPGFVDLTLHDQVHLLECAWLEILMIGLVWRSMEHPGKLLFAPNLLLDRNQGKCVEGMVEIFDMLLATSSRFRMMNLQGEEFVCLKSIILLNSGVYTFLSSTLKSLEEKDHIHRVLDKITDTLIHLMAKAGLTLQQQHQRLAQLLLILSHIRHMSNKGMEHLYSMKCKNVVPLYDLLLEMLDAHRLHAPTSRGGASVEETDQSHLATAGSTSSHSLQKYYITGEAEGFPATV

NC(=O)CCl
inactive: Potency [1] | Potency [2] | Potency [3] | Potency [4] | Potency [5] | Potency [6]

N#CSCSC#N
active: Potency [1] 62.5 µM | Potency [2] 49.6 µM | Potency [7] 11.1 µM and 6.79 µM | Potency [8] 2.79 µM and 2.41 µM
inactive: Potency [4]

CCOP(=S)(OCC)SCS(=O)(=O)CC
inactive: Potency [1] | Potency [2] | Potency [3] | Potency [4] | Potency [7] | Potency [6] | Potency [8]

CCOC(=O)c1ccccc1S(=O)(=O)NC(=O)Nc1nc(Cl)cc(OC)n1
inactive: Potency [1] | Potency [2] | Potency [4] | Potency [7] | Potency [5] | Potency [6] | Potency [8]

O=[N+]([O-])c1ccc2ccc3cccc4ccc1c2c34
active: Potency [2] 0.863 µM
inactive: Potency [1] | Potency [4] | Potency [7] | Potency [5] | Potency [6] | Potency [8]

C[C@]12Cc3nonc3C[C@@H]1CC[C@@H]1[C@@H]2CC[C@@]2(C)[C@H]1CC[C@]2(C)O
active: Potency [2] 21.1 µM
inactive: Potency [1] | Potency [3] | Potency [4] | Potency [6]

CC(O)C#N (stereo unspecified)
inactive: Potency [1] | Potency [2] | Potency [3] | Potency [4] | Potency [7] | Potency [5] | Potency [8]

Cc1cccc(OP(=O)(Oc2cccc(C)c2)Oc2cccc(C)c2)c1
inactive: Potency [1] | Potency [2] | Potency [3] | Potency [4] | Potency [7] | Potency [5] | Potency [6] | Potency [8]

COc1ccc(/C(=C/C(=O)N2CCOCC2)c2ccc(Cl)cc2)cc1OC
inactive: Potency [1] | Potency [4] | Potency [7] | Potency [6]
active: Potency [2] 1.54 µM

CCOC(=O)CC(=O)CCl
inactive: Potency [1] | Potency [3] | Potency [4] | Potency [7] | Potency [5] | Potency [6] | Potency [8]
active: Potency [2] 30.6 µM

C[CH2][Hg][N]1C(=O)C2C(C1=O)C1(Cl)C(Cl)=C(Cl)C2(Cl)C1(Cl)Cl (stereo unspecified)
inactive: activity change, negative = cytotoxicity [4] -3.87% [at 19 µM] | activity change [6] -11.5% [at 18.9 µM, hits give high values]
active: Potency [1] 13 µM | Potency [2] 7.3 µM | Potency [7] 7.3 µM | Potency [8] 14.6 µM

C[C@H]1CC[C@@H]2[C@@H](C)[C@H]3[C@H](C[C@H]4[C@@H]5CC=C6CC(O[C@@H]7O[C@H](CO)[C@H](O)[C@H](O[C@@H]8O[C@H](CO)[C@@H](O)[C@H](O)[C@H]8O)[C@H]7O[C@H]7O[C@@H](C)[C@H](O)[C@@H](O)[C@H]7O)CC[C@]6(C)[C@H]5CC[C@]34C)N2C1 (stereo partly specified)
active: Potency [1] 25.1 µM | Potency [4] 28.2 µM
inactive: Potency [9] | Potency [10] | Potency [3] | Potency [5] | Potency [6]

CCCCOP(=O)(CCCC)OCCCC
inactive: Potency [1] | Potency [2] | Potency [3] | Potency [4] | Potency [7] | Potency [5] | Potency [8]

CCOP(=O)(NC(C)C)Oc1ccc(SC)c(C)c1 (stereo unspecified)
inactive: Potency [1] | Potency [3] | Potency [4] | Potency [7] | Potency [6]
active: Potency [2] 27.3 µM
